These results are taken from ChEMBL document CHEMBL3433997, “St. Jude Leishmania screening dataset” (2016).

Sequence of Solute carrier family 2, facilitated glucose transporter member 1 (Homo sapiens) (P11166 whole entry): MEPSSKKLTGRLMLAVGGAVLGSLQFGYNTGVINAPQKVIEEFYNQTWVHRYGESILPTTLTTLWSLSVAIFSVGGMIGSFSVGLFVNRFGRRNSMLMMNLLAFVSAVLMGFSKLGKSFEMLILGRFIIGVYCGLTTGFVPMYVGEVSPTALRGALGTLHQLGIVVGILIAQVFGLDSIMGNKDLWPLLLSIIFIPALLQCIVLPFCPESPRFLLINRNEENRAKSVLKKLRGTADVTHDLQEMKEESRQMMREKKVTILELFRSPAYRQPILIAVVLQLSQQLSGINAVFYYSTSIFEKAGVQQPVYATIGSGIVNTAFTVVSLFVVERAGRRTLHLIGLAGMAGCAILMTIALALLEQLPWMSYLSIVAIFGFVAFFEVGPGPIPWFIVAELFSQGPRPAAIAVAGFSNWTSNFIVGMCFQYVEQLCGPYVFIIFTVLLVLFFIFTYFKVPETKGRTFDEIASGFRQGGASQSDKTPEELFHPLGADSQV

The first assay has as its target Solute carrier family 2, facilitated glucose transporter member 1 (Homo sapiens) (UniProt P11166). In words: ST_JUDE_LEISH: Cytotoxicity at 2uM final concentration against transgenic Leishmania Mexicana promastigotes LmGLUT1 that are glucose transport deficient and complemented with the human glucose transporter GLUT1. Activity is measured by DNA content using SYBR green in vitro. In kind it is functional.
As for `CC(=O)c1c[nH]c(C(=O)Nc2ccc(-c3cn4ccccc4n3)cc2)c1`, the inhibition was 11.8%.

On to `COc1ccc(-c2cnc(N)nc2N)cc1Cl`, for which the inhibition came out at 1.93%.

For the compound `CCN1CCN(C(=O)NC(C(=O)N(C)Cc2ccc(-c3ccc(C(F)(F)F)cc3)cc2)c2cccs2)C(=O)C1=O` (stereo not given), the inhibition turned out to be 1.34%.

`O=C(NCc1ccc(C(=O)NCc2cccc3ccccc23)cc1)c1ccc(O)c(-c2ccc(Cl)c(Cl)c2)c1`: the inhibition turned out to be 0.64%.

Take `COc1cc(NCC(O)CNc2cc(Cl)nc3ccccc23)nc2ccccc12` (stereo not given): the inhibition was 8.65%.

As for `O=[N+]([O-])c1cccc(CNC2CCN(Cc3ccc(C(F)(F)F)cc3)CC2)c1`, the inhibition is 2.18%.

Regarding `Cc1cccn2c(=O)c3cc(C(=O)NCCN4CCOCC4)c(=N)n(CCc4ccccc4)c3nc12`, the inhibition is -0.34%.

On to `CCCc1cc(N2CCC(N(CC)CC)C2)nc(Nc2ccc(OC)cc2)n1` (stereo not given), for which the inhibition worked out at 3.16%.

`FC(F)(F)c1ccc(CSc2ccc3nnc(-c4ccccn4)n3n2)cc1`: the inhibition turned out to be 9.17%.

On to `CC(Sc1nc(-c2ccccc2)c(-c2ccccc2)o1)C(=O)NC1CC1` (stereo not given), for which the inhibition was -2%.

For `O=C(c1ccc(-c2ccc(Cl)cc2)o1)N1CCc2cc3nccc(N4CCN5CCC[C@H]5C4)c3cc21`, the inhibition is -1.09%.

Turning to `CC(Sc1nnc(-c2cccs2)[nH]1)C(=O)c1c[nH]c2ccccc12` (stereo not given), the inhibition amounted to 0.9%.

As for `O=C(Nc1ccc(OC2CCN(Cc3ccc(F)cc3)C2)c(Cl)c1)c1ccoc1` (stereo not given), the inhibition was found to be 0.67%.

In the case of `COc1ccccc1CCNc1ncnc2c1[nH]c1ccc(F)cc12`, the inhibition stood at 4.25%.

For the compound `CC(NC(=O)NC1CCC(CCN2CCCc3ccccc32)CC1)c1cccc2ccccc12` (stereo not given), the inhibition was determined as 0.93%.

Turning to `CCN(CC)CCN(Cc1ccc(-c2ccc(C(F)(F)F)cc2)cc1)C(=O)c1ccc(-c2ccc(NC(=O)OC)cc2C)cc1`, the inhibition amounted to 29.9%.

As for `FC(F)(F)c1ccc2[nH]c(-c3cccc(-c4cccc(CNCCc5ccncc5)c4)c3)nc2c1`, the inhibition turned out to be 4.96%.

As for `Cc1ccc(S(=O)(=O)N2CCN(C(=O)c3cc(-c4ccccc4)n[nH]3)CC2)cc1`, the inhibition came out at 4.96%.

Turning to `COc1ccc(Cl)cc1N1CCN(CCCNC(=O)c2ccc(-c3nc4c(C)cccc4[nH]3)s2)CC1`, the inhibition turned out to be 1.19%.

For the compound `CCCc1cc(Cc2cnc(N)nc2N)ccc1OCCCCCC(=O)OCC`, the inhibition is 1.31%.

As for `O=C(/C=C/c1ccc(Cl)c(Cl)c1)NCCCCCN1CCCN(C(=O)Nc2ccc(Cl)c(Cl)c2)CC1`, the inhibition is -0.96%.

Regarding `CCOc1c(Br)cc(Br)cc1CNCCCCNc1nc2ccccc2[nH]1`, the inhibition came out at 3.08%.

Take `CC(C)(C)c1ccc(OCC(=O)NC2CCN(c3ccnc4cc(Cl)ccc34)C2)cc1` (stereo not given): the inhibition turned out to be 0.64%.

With `CCC(Cc1cnc2nc(N)nc(N)c2n1)c1ccc(C(=O)O)cc1` (stereo not given), the inhibition worked out at 1.41%.

Consider `CCCCCN1CCCC(NS(=O)(=O)c2cccc(C(=O)Nc3cccc(C(F)(F)F)c3)c2)C1` (stereo not given), for which the inhibition was -0.69%.

`O=C(NC(Cc1ccccc1)C(=O)O)c1cc(=O)c2ccccc2o1` (stereo not given): the inhibition amounted to 0.32%.

`O=C(/C=C/c1ccc(Cl)c(Cl)c1)NCCCCCCN1CCCN(C(=O)Nc2ccc(Cl)c(Cl)c2)CC1`: the inhibition is 2.36%.

For the compound `NS(=O)(=O)NCCCN1CCN(c2ccccc2)CC1`, the inhibition was determined as 1.95%.

Regarding `CCC(CC)NCc1c(O)ccc2c(CNC(CC)CC)c(O)ccc12`, the inhibition was -1.88%.

On to `O=C(NCC1CCN(Cc2ccc3c(c2)OCCO3)C1)c1cc(-c2cccc(C(F)(F)F)c2)cs1` (stereo not given), for which the inhibition was -2.67%.

`Cn1cc(CN2CCCC(COC(c3ccc(F)cc3)c3ccc(F)cc3)C2)cn1` (stereo not given): the inhibition stood at 2.32%.

`Cc1cc(N[C@@H](CC(C)C)C(=O)NCCOc2ccccc2)nc(NCC2CCCCC2)n1`: the inhibition turned out to be 3.08%.

As to `COc1ccc(CN(C)CCOc2ccc(NC(=O)c3cccc4c(=O)c5cc(SC)ccc5[nH]c34)cc2)cc1OC`, the inhibition came out at 10.2%.

Turning to `COc1ccc(CCC(C)(C)NCC(O)c2cccc(C(F)(F)F)c2)cc1` (stereo not given), the inhibition worked out at 3.28%.

Turning to `Cc1ccc(Nc2nccc(Nc3ccc4c(c3)nc(Nc3cc(C(C)(C)C)on3)n4C)n2)cc1S(C)(=O)=O`, the inhibition is 3.26%.

`COCCNCc1cccc(-c2ccc(CNC3CCN(Cc4ccccc4)CC3)cc2)c1`: the inhibition came to 1.41%.

Turning to `CCCCOc1cc2ncc(C(=O)OCC)c(O)c2cc1OCCCC`, the inhibition was 0.09%.

On to `COc1ccc(CCNC(=O)c2ccc(-n3cc(NC(=O)c4cccnc4)cn3)cc2)cc1OC`, for which the inhibition turned out to be 3.78%.

As for `CCCN(CCCCNC(=O)c1ccc(-c2cccnc2)cc1)C1CCc2c(O)cccc2C1` (stereo not given), the inhibition is 3.63%.

Turning to `Cc1ccc(CN2CCN(Cc3cccc(NC(=O)c4cccs4)c3)CC2)cc1C`, the inhibition amounted to 2.28%.

In another assay the target is Hexose transporter 1 (Plasmodium falciparum) (UniProt O97467). Briefly: ST_JUDE_LEISH: Cytotoxicity at 2uM final concentration against transgenic Leishmania Mexicana promastigotes LmPfHT that are glucose transport deficient and complemented with the Plasmodium falciparum hexose transporter. Activity is measured by DNA content using SYBR green in vitro. In kind it is functional.
Turning to `CC(=O)c1c[nH]c(C(=O)Nc2ccc(-c3cn4ccccc4n3)cc2)c1`, the inhibition is 10.9%.

Consider `COc1ccc(-c2cnc(N)nc2N)cc1Cl`, for which the inhibition came out at 1.5%.

As to `CCN1CCN(C(=O)NC(C(=O)N(C)Cc2ccc(-c3ccc(C(F)(F)F)cc3)cc2)c2cccs2)C(=O)C1=O` (stereo not given), the inhibition is 0.77%.

On to `O=C(NCc1ccc(C(=O)NCc2cccc3ccccc23)cc1)c1ccc(O)c(-c2ccc(Cl)c(Cl)c2)c1`, for which the inhibition came out at 2.17%.

Take `COc1cc(NCC(O)CNc2cc(Cl)nc3ccccc23)nc2ccccc12` (stereo not given): the inhibition amounted to 8.28%.

Regarding `O=[N+]([O-])c1cccc(CNC2CCN(Cc3ccc(C(F)(F)F)cc3)CC2)c1`, the inhibition stood at 2.08%.

Consider `Cc1cccn2c(=O)c3cc(C(=O)NCCN4CCOCC4)c(=N)n(CCc4ccccc4)c3nc12`, for which the inhibition came out at 2.09%.

`CCCc1cc(N2CCC(N(CC)CC)C2)nc(Nc2ccc(OC)cc2)n1` (stereo not given): the inhibition is 3.72%.

With `FC(F)(F)c1ccc(CSc2ccc3nnc(-c4ccccn4)n3n2)cc1`, the inhibition is 9.71%.

Regarding `CC(Sc1nc(-c2ccccc2)c(-c2ccccc2)o1)C(=O)NC1CC1` (stereo not given), the inhibition stood at 1.75%.

With `O=C(c1ccc(-c2ccc(Cl)cc2)o1)N1CCc2cc3nccc(N4CCN5CCC[C@H]5C4)c3cc21`, the inhibition was 0.64%.

Consider `CC(Sc1nnc(-c2cccs2)[nH]1)C(=O)c1c[nH]c2ccccc12` (stereo not given), for which the inhibition was found to be 1.35%.

Regarding `O=C(Nc1ccc(OC2CCN(Cc3ccc(F)cc3)C2)c(Cl)c1)c1ccoc1` (stereo not given), the inhibition was found to be 1.54%.

As to `COc1ccccc1CCNc1ncnc2c1[nH]c1ccc(F)cc12`, the inhibition stood at 12.9%.

Regarding `CC(NC(=O)NC1CCC(CCN2CCCc3ccccc32)CC1)c1cccc2ccccc12` (stereo not given), the inhibition came out at 1.8%.

As to `CCN(CC)CCN(Cc1ccc(-c2ccc(C(F)(F)F)cc2)cc1)C(=O)c1ccc(-c2ccc(NC(=O)OC)cc2C)cc1`, the inhibition came to 17.9%.

For `FC(F)(F)c1ccc2[nH]c(-c3cccc(-c4cccc(CNCCc5ccncc5)c4)c3)nc2c1`, the inhibition came out at 4.69%.

Turning to `Cc1ccc(S(=O)(=O)N2CCN(C(=O)c3cc(-c4ccccc4)n[nH]3)CC2)cc1`, the inhibition is 2.9%.

Turning to `COc1ccc(Cl)cc1N1CCN(CCCNC(=O)c2ccc(-c3nc4c(C)cccc4[nH]3)s2)CC1`, the inhibition is -0.51%.

For `CCCc1cc(Cc2cnc(N)nc2N)ccc1OCCCCCC(=O)OCC`, the inhibition is -1.27%.

As to `O=C(/C=C/c1ccc(Cl)c(Cl)c1)NCCCCCN1CCCN(C(=O)Nc2ccc(Cl)c(Cl)c2)CC1`, the inhibition was -0.4%.

On to `CCOc1c(Br)cc(Br)cc1CNCCCCNc1nc2ccccc2[nH]1`, for which the inhibition amounted to 2.4%.

For `CC(C)(C)c1ccc(OCC(=O)NC2CCN(c3ccnc4cc(Cl)ccc34)C2)cc1` (stereo not given), the inhibition was found to be 0.05%.

On to `CCC(Cc1cnc2nc(N)nc(N)c2n1)c1ccc(C(=O)O)cc1` (stereo not given), for which the inhibition is 1.88%.

Consider `CCCCCN1CCCC(NS(=O)(=O)c2cccc(C(=O)Nc3cccc(C(F)(F)F)c3)c2)C1` (stereo not given), for which the inhibition was -0.64%.

Consider `O=C(NC(Cc1ccccc1)C(=O)O)c1cc(=O)c2ccccc2o1` (stereo not given), for which the inhibition amounted to 1.17%.

Consider `O=C(/C=C/c1ccc(Cl)c(Cl)c1)NCCCCCCN1CCCN(C(=O)Nc2ccc(Cl)c(Cl)c2)CC1`, for which the inhibition was 2.49%.

Consider `NS(=O)(=O)NCCCN1CCN(c2ccccc2)CC1`, for which the inhibition is 1.37%.

Regarding `CCC(CC)NCc1c(O)ccc2c(CNC(CC)CC)c(O)ccc12`, the inhibition was -0.71%.

In the case of `O=C(NCC1CCN(Cc2ccc3c(c2)OCCO3)C1)c1cc(-c2cccc(C(F)(F)F)c2)cs1` (stereo not given), the inhibition was -0.91%.

`Cn1cc(CN2CCCC(COC(c3ccc(F)cc3)c3ccc(F)cc3)C2)cn1` (stereo not given): the inhibition is 1.9%.

Turning to `Cc1cc(N[C@@H](CC(C)C)C(=O)NCCOc2ccccc2)nc(NCC2CCCCC2)n1`, the inhibition came to 9.67%.

In the case of `COc1ccc(CN(C)CCOc2ccc(NC(=O)c3cccc4c(=O)c5cc(SC)ccc5[nH]c34)cc2)cc1OC`, the inhibition was 8.45%.

On to `COc1ccc(CCC(C)(C)NCC(O)c2cccc(C(F)(F)F)c2)cc1` (stereo not given), for which the inhibition came to 3.58%.

Consider `Cc1ccc(Nc2nccc(Nc3ccc4c(c3)nc(Nc3cc(C(C)(C)C)on3)n4C)n2)cc1S(C)(=O)=O`, for which the inhibition worked out at 5.38%.

As for `COCCNCc1cccc(-c2ccc(CNC3CCN(Cc4ccccc4)CC3)cc2)c1`, the inhibition was found to be 3.3%.

Consider `CCCCOc1cc2ncc(C(=O)OCC)c(O)c2cc1OCCCC`, for which the inhibition is 0.46%.

As to `COc1ccc(CCNC(=O)c2ccc(-n3cc(NC(=O)c4cccnc4)cn3)cc2)cc1OC`, the inhibition was 3.85%.

Consider `CCCN(CCCCNC(=O)c1ccc(-c2cccnc2)cc1)C1CCc2c(O)cccc2C1` (stereo not given), for which the inhibition was 2.13%.

Take `Cc1ccc(CN2CCN(Cc3cccc(NC(=O)c4cccs4)c3)CC2)cc1C`: the inhibition is 2.39%.

What is called inhibition is the drop in the measured response relative to a control, in per cent.
